Test in all cases: NCI-60 one-dose screen, 48 h (100 = growth as untreated, 0 = no growth, -100 = all killed)
Holding throughout (conditions): 10 µM unless noted

Assay [1] has as its system NCI-H23 lung.
Assay [2] has as its system NCI-H226 lung.
Assay [3] relates to NCI-H322M lung.
Assay [4] deals with HOP-62 NSCLC.
Assay [5] has as its system NCI-H460 lung.
For assay [6], the system named is HOP-92 NSCLC.
The subject of assay [7] is NCI-H522 lung.
Assay [8] relates to A549/ATCC NSCLC.
The subject of assay [9] is 786-0 renal.
The test system of assay [10] is COLO 205 colon.
Assay [11] concerns DU-145 prostate.
The test system of assay [12] is K-562 leukemia.
Assay [13] has as its system MALME-3M melanoma.
The test system of assay [14] is MDA-MB-231 breast.
Assay [15] deals with RXF 393 renal.
Assay [16] has as its system SF-268 CNS.
Assay [17] deals with SF-295 CNS.
Assay [18] deals with SF-539 CNS.
Assay [19] deals with UACC-257 melanoma.
For assay [20], the system named is M14 melanoma.

Compounds without any hit were thinned out: in the full panel of roughly 83,000, 20% have a hit.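 In brief: 96-well plates, 48 h treatment, single concentration, percent growth endpoint.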 Unmarked numbers belong to inactive results. Active and inactive are the calls of the source. Rule for the calls: active = growth percent below 10; inactive = the rest.

In the case of `CC1(C)C2CC1C1(/C=N/NC(N)=S)C(C2)C(C#N)(C#N)C1(C#N)C#N` (stereo not given), the growth in [1] was 89.4%; in assay [2], 109%; in assay [3], 98%; in assay [4], 108%; in [5], 98.9%; in assay [6], 55.5%. Besides, the growth was -60.7% (active) in [7]; 96.4% in assay [8]; 81.7% in assay [9]; 65.4% in assay [10]; 82.6% in [11]; 13.6% in assay [12]. Moreover, the growth is 67% in assay [13]; 57.3% in [14]; 71.7% in [15]; 97.4% in assay [16]; 111% in assay [17]; 101% in assay [18]. The growth in [19] was 79.9%; in assay [20], 87.6%.

On to `C=C1CC[C@H](C(C)C)[C@@H]2[C@H]1[C@H]1CC(=C)[C@@H](O)CC[C@@](C)(O)[C@@H]2O1`, for which the growth in assay [1] was 81.6%; in assay [2], 95.2%; in [3] it was 95.4%; in assay [4], 84.3%; in [5], 108%; in [6], 86.3%. In addition, the growth is 89.5% in assay [7]; 86.2% in assay [8]; 82.6% in assay [9]; 117% in [10]; 102% in assay [11]; 97.8% in assay [12]. In addition, the growth is 98% in assay [13]; 105% in assay [14]; 108% in assay [15]; 94.7% in [16]; 98.4% in assay [17]; 98.1% in assay [18]. The growth in assay [19] is 86.2%; in assay [20], 98.6%.

As to `O=S(=O)(NCCCNc1cc(-c2c(-c3cccc(O)c3)nc3sccn23)ccn1)c1cccc2ccccc12`, the growth was 39.8% in [1]; 41.1% in assay [2]; 78.8% in assay [3]; 67.2% in [4]; 39.7% in assay [5]; 97.3% in assay [6]. Further, the growth was 51.2% in [7]; 58.9% in [8]; 51.2% in assay [9]; 35.5% in assay [10]; 42.4% in assay [11]; 21.3% in assay [12]. The growth was 48.4% in assay [13]; 72.2% in [14]; 41.1% in assay [15]; 41.5% in [16]; 34.3% in assay [17]; 72.2% in [18]. In addition, the growth was 61.2% in [19] and 45.4% in assay [20].

On to `CCc1cccc2c1S/C(=C/c1ccc(OC)cc1)C2=O`, for which the growth in [1] is 50.1%; in assay [2], 85.7%; in assay [3], 86.7%; in assay [4] it was 45.4%; in assay [5], 56%; in assay [6] it was 72.2%. For the same molecule, the growth in [7] was 42.7%; in assay [8], 89%; in [9], 63.6%; in assay [10], 105%; in [11], 49.5%; in assay [12], 11.2%. The growth in assay [13] was 51.7%; in assay [14], 46.5%; in assay [15], 40.1%; in assay [16], 64.5%; in [17], 62.9%; in [18] it was 8.87% (active). For the same molecule, the growth in [19] is 72.6%; in assay [20] it was 28.3%.

For `CCCCNC(=O)Oc1ccc(/C(=C(\C)c2ccc(Cl)cc2)c2ccc(OCCN3CCCCC3)cc2)cc1`, the growth was 78.8% in assay [1]; 99.1% in assay [2]; 94.8% in assay [3]; 78.6% in assay [4]; 85.9% in assay [5]; 64.5% in assay [6]. The growth in assay [7] is 85.2%; in [8] it was 63.8%; in assay [9] it was 63.2%; in assay [10] it was 69.2%; in assay [11], 90.4%; in assay [12], 21.6%. Moreover, the growth in [13] was 81.7%; in [14], 94%; in assay [15], 79.5%; in [16] it was 76.1%; in assay [17] it was 91.7%; in assay [18] it was 71.7%. The figures for the growth in [19] and in assay [20] were 35.5% and 68.2%, respectively.

With `CN(C)c1ccc2nc3ccc(=[N+](C)C)c([N+](=O)[O-])c-3sc2c1`, the growth in assay [1] was 9.52% (active); in assay [2], 73.2%; in [3] it was 42.2%; in assay [4], 64.2%; in [5], 25.3%; in [6], 38.7%. The growth in assay [7] was 16.3%; in assay [8], 26.3%; in [9], 31.9%; in assay [10] it was 20.3%; in [11] it was 54%; in assay [12] it was 23.8%. The growth in assay [13] was 9.75% (active); in assay [14] it was 2.84% (active); in [15] it was 79.7%; in [16], 33.4%; in assay [17], -1.42% (active); in [18], 36.6%. For the same molecule, the growth in [19] was 12.8%; in assay [20] it was 9.93% (active).

With `CCCCCCNC(=O)Oc1ccc(/C(=C(\C)c2ccc(Cl)cc2)c2ccc(OCCN3CCCCC3)cc2)cc1`, the growth in [1] was 48.5%; in assay [2] it was 91.2%; in [3], 84.9%; in [4], 68.5%; in assay [5] it was 23.8%; in [6] it was 47.6%. Moreover, the growth in [7] is 69.1%; in assay [8] it was 48.9%; in assay [9], 23.7%; in [10], -35.8% (active); in assay [11] it was 69.3%; in [12], 1.22% (active). Further, the growth was 31.6% in assay [13]; 53.4% in [14]; 24.1% in assay [15]; 56.6% in assay [16]; 48.2% in [17]; 42.5% in [18]. The figures for the growth in assay [19] and in assay [20] were 18.6% and -33.5% (active), respectively.

The values above are taken from PubChem BioAssay (NCI).
